This is an account of results in PubChem BioAssay (EPA / NIEHS).

Assay [1] is described as follows: ATG_CRE_CIS: Attagene CIS-FACTORIAL HepG2 Assay for human cAMP Responsive Element (CRE) binding protein 3 (AID 2282926). The settings on record: HepG2 CRE cis-reporter, Attagene multiplexed mRNA; actives raise or lower the signal. The gist of the method: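 Readout: fluorescently labelled reporter transcripts resolved by capillary electrophoresis after RT-PCR, taken 24 h post-dosing in transfected HepG2. Endogenous transcription factor activity drives each cis-element reporter; gain or loss of signal fitted relative to DMSO control.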

The target of assay [2] is CCAAT/enhancer-binding protein beta (Homo sapiens) (UniProt P17676). Kind of assay: ATG_C_EBP_CIS: Attagene CIS-FACTORIAL HepG2 Assay for human CCAAT/Enhancer Binding Protein (C/EBP) beta (AID 2282927). Conditions: HepG2 Attagene cis-factorial transcription factor reporter; actives raise or lower the signal. In short, it runs like this: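 HepG2, transient MRTU transfection, 24 h treatment. RT-PCR plus CE fluorescence; DMSO negative control, bidirectional fit.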

Assay [3] is described as follows: ATG_DR4_LXR_CIS: Attagene CIS-FACTORIAL HepG2 Assay for human Liver X Receptor (LXR), DR4 submotif (AID 2282929). The settings on record: HepG2 Attagene DR4 cis-reporter, mRNA transcription; actives raise or lower the signal. The gist of the method: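 Total RNA from 24 h-treated, MRTU-transfected HepG2 cells underwent reverse transcription, PCR, fluorescent primer extension and restriction digestion before capillary electrophoresis. Both increases and decreases in reporter signal were fitted against DMSO.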

For assay [4], the target named is Aryl hydrocarbon receptor (Homo sapiens) (UniProt P35869). As to the kind of experiment: ATG_Ahr_CIS: Attagene CIS-FACTORIAL HepG2 Assay for human Aryl Hydrocarbon Receptor (Ahr) (AID 2282930). The settings on record: HepG2 AhR cis-factorial reporter transcription; actives raise or lower the signal. The gist of the method:
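Endogenous factor activity is tracked through cis-promoter reporter units transfected into HepG2 cells. Transcript levels at 24 h are read by fluorescent RT-PCR and capillary electrophoresis, with activity in either direction scored relative to DMSO.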

A short description of assay [5]: ATG_AP_1_CIS: Attagene CIS-FACTORIAL HepG2 Assay for human Activator Protein 1 (AP-1) (AID 2282931). Conditions: HepG2 Attagene cis-factorial AP-1 reporter mRNA; actives raise or lower the signal. The gist of the method:
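HepG2, transient cis-reporter transfection; 24 h; readout RT-PCR/CE fluorescence; DMSO baseline, gain and loss fitted.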

Assay [6] in a line: ATG_AP_2_CIS: Attagene CIS-FACTORIAL HepG2 Assay for human Activator Protein 2 (AP-2) (AID 2282932). Conditions: HepG2 AP-2 cis-reporter, Attagene transcription factor profiling; actives raise or lower the signal. The gist of the method:
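Read-out: fluorescent reporter mRNA via RT-PCR and capillary electrophoresis, 24 h post-dose in transiently transfected HepG2. Endogenous factors drive cis-promoter reporters; gain or loss of signal fitted bidirectionally against DMSO.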

Assay [7] can be described thus: ATG_BRE_CIS: Attagene CIS-FACTORIAL HepG2 Assay for human Bone Morphogenetic Protein (BMP) Response Element (BRE) (AID 2282933). The settings on record: HepG2 BMP response element reporter, Attagene transcription factor profiling; actives raise or lower the signal. The gist of the method: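 Multiplexed cis-reporter assay, HepG2, 24 h exposure. mRNA from reporter units quantified via RT-PCR/CE; DMSO baseline; bidirectional curve fit.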

Assay [8] addresses Retinoic acid receptor alpha (Homo sapiens) (UniProt P10276). As to the kind of experiment: ATG_DR5_RAR_CIS: Attagene CIS-FACTORIAL HepG2 Assay for human Retinoic Acid Receptor Alpha (RARE), DR5 submotif (AID 2282934). The settings on record: HepG2 Attagene cis-factorial RARE DR5 reporter, mRNA; actives raise or lower the signal. In short, it runs like this:
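After 24 h of chemical exposure, transiently transfected HepG2 cells were lysed for total RNA; the DR5-regulated reporter transcript was quantified via RT-PCR and capillary electrophoresis, with activity fitted bidirectionally against DMSO.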

Assay [9] in a line: ATG_CMV_CIS: Attagene CIS-FACTORIAL HepG2 Assay for human CMV (Internal Marker) (AID 2282928).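 Note: endpoint acts as a background internal control marker rather than a target.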 The settings on record: HepG2 CMV promoter reporter, transcription factor profiling; actives raise or lower the signal. In short, it runs like this:
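24 h chemical treatment, HepG2 with transient multi-reporter transfection; RNA → oligo(dT) RT → PCR → 6-FAM extension → HpaI digest → CE fluorescence. Bidirectional fit, DMSO negative control.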

Calls of active or inactive are those of the source. Rule for the calls: active = hit-call score of the fitted dose curve at least 0.9, where 1 is the maximum; inactive = score below 0.9.

Aryl hydrocarbon receptor (Homo sapiens), sequence (P35869 whole entry, looked up): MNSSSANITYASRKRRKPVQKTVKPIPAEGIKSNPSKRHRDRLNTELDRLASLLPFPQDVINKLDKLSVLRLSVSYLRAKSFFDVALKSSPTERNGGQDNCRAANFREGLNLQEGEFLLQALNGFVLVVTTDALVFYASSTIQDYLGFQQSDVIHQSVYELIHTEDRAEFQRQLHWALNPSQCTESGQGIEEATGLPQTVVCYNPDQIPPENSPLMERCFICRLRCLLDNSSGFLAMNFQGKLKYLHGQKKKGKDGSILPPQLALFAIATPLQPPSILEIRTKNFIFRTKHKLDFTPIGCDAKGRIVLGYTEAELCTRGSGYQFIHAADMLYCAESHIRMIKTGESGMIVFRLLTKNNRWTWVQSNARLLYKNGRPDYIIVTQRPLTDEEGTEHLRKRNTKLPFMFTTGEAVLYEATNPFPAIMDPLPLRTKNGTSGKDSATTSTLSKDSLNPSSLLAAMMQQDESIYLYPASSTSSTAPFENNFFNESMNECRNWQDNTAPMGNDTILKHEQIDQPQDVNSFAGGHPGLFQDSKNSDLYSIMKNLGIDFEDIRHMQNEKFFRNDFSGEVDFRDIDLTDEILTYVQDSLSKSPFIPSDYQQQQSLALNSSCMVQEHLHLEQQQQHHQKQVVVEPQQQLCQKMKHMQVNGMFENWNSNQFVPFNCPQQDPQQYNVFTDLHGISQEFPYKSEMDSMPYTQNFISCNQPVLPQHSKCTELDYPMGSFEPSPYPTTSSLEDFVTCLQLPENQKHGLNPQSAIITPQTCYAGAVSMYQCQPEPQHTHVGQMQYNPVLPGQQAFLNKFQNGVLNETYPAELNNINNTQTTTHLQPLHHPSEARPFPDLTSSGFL
CCAAT/enhancer-binding protein beta (Homo sapiens), sequence (P17676 whole entry, looked up): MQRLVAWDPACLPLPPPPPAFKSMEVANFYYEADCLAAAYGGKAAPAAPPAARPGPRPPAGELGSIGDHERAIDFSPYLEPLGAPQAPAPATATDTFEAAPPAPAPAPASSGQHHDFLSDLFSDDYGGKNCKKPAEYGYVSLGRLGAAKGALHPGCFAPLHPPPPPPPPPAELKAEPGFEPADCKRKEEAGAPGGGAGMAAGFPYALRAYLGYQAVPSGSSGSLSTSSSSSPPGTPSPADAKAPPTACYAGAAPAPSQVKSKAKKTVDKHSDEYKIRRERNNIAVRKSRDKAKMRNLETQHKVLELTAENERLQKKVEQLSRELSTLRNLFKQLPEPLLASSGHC
Retinoic acid receptor alpha (Homo sapiens), sequence (P10276 whole entry, looked up): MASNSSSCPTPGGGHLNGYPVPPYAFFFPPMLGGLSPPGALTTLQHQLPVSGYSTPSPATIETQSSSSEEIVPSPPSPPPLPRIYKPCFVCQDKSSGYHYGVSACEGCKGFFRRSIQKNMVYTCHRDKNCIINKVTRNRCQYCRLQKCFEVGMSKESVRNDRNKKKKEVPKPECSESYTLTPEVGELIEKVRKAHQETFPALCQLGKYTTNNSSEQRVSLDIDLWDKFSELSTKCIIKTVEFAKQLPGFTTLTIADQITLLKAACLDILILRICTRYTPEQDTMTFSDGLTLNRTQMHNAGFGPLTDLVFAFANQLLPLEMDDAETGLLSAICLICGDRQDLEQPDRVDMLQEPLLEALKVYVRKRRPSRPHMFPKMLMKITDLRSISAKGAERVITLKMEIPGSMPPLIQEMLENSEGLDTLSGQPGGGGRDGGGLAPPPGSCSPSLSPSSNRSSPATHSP

As to `NC(=O)c1cnccn1`, the outcome in [1], in assay [2], in [3], in [4], in [5] and in [6] was inactive. Also, the result in [7] was inactive.
For the compound `CCOC(=O)C(=O)OCC`, the compound was called inactive in [1], in assay [2], in assay [3], in [5], in assay [6] and in assay [7]. Moreover, the compound was classed as inactive in assay [8].
Turning to `C=CC(C)CCCC(C)(C)O` (stereo not drawn), the outcome in assay [1], in assay [2], in assay [3], in assay [4], in assay [5] and in assay [6] was inactive. Moreover, the compound was called inactive in assay [7] and in assay [8].
In the case of `NCCN1CCNCC1`, the call in assay [1], in [2], in assay [3], in assay [4], in [5] and in assay [6] was inactive. The compound was called inactive in [7] and in assay [8].
`CCOC(=O)CCCCCCCCC(=O)OCC`: the compound was classed as inactive in [1], in [2], in assay [3], in assay [4], in assay [5] and in assay [6]. Further, the call in assay [7] and in assay [8] was inactive.
On to `CC12CCC(C1)C(C)(C)C2O` (stereo not drawn), for which the compound was classed as inactive in [1], in assay [2], in [3], in assay [5], in assay [6] and in [7]. In [8], the compound was called inactive.
For the compound `CCC(=O)OC(C)(C)C1CC=C(C)CC1` (stereo not drawn), the compound was called inactive in assay [1], in assay [2], in assay [3], in assay [5], in assay [6] and in assay [7]. Also, the compound was called inactive in assay [8].
With `CC(=N[Si](C)(C)C)O[Si](C)(C)C`, the call in assay [1], in assay [9], in assay [3], in assay [4], in assay [5] and in [6] was inactive. For the same compound, the compound was called inactive in [7].
Turning to `CCO[Si](CCC#N)(OCC)OCC`, the outcome in assay [1], in [2], in assay [3], in assay [6] and in assay [7] was inactive.
In the case of `CC1=C(C=O)C(C)(C)CCC1`, the compound was called inactive in assay [1], in [2], in [3], in [4], in assay [5] and in [6]. Besides, in [7], the compound was called inactive.
Consider `CCCCCCCCOS(=O)(=O)O`, for which the result in assay [1], in assay [2], in assay [3], in assay [4], in assay [5] and in [6] was inactive. Moreover, in [7], the call was inactive.
With `OC[C@@H](O)[C@H](O)[C@@H](O)[C@@H](O)CO`, the call in assay [1], in assay [2], in assay [3], in assay [5], in assay [6] and in assay [7] was inactive. For the same compound, in [8], the compound was called inactive.
Regarding `C=C(C)CCCC(C)CCO` (stereo not drawn), the compound was called inactive in assay [1], in assay [2], in [5], in assay [6], in assay [7] and in assay [8].
As for `Cc1ccc(C(C)(C)O)cc1`, the call in assay [1], in assay [2], in [3], in [4], in assay [5] and in [6] was inactive. Besides, in assay [7], the compound was classed as inactive.
With `CCOC(=O)CC1(C)OCC(C)O1` (stereo not drawn), the compound was called inactive in [1], in assay [2], in [3], in assay [5], in assay [6] and in [7]. Moreover, the compound was called inactive in assay [8].
`Brc1cc(Br)cc(Br)c1`: the result in assay [1], in assay [9], in assay [3], in assay [4], in [5] and in assay [6] was inactive. For the same compound, the compound was classed as inactive in [7].
Broadly, the AC50 is the midpoint of the concentration-response curve, whichever way the signal moves. `CCCCCCCCCCO[C@@H]1O[C@H](CO)[C@@H](O)[C@H](O)[C@H]1O`: the result in assay [1], in assay [2], in assay [4], in assay [5], in assay [6] and in [7] was inactive. In assay [8], the call was inactive. Moreover, in [3], the AC50 was 125 µM (active).
Turning to `CC(C)Cc1ccc(C(C)C(=O)O)cc1` (stereo not drawn), the result in assay [1], in assay [2], in assay [3], in assay [4], in assay [5] and in [6] was inactive. For the same compound, the call in assay [7] and in [8] was inactive.
Consider `O=S1(=O)CC=CC1`, for which the compound was called inactive in [1], in [2], in assay [3], in [4], in [5] and in assay [6]. Moreover, the outcome in assay [7] and in assay [8] was inactive.
For the compound `CC/C=C\CCOC(C)OCC` (stereo not drawn), the compound was classed as inactive in assay [1], in assay [9], in [3], in [4], in [5] and in assay [6]. Further, in [7], the compound was called inactive.
On to `CN(C)c1ccc(C=O)cc1`, for which the call in assay [1], in assay [9], in [3], in assay [4], in assay [5] and in [6] was inactive. The call in assay [7] was inactive.
With `CCCCCC(=O)O[C@]1(C(C)=O)CC[C@H]2[C@@H]3CCC4=CC(=O)CC[C@]4(C)[C@H]3CC[C@@]21C`, the AC50 is 6.58 µM (active) in [1], 8.6 µM (active) in assay [2], 36.5 µM (active) in [5] and 7.66 µM (active) in assay [7]. Also, the call in assay [3] and in [6] was inactive.
For `CCCCCCCCSCc1cc(C)c(O)c(CSCCCCCCCC)c1`, the outcome in [1], in [9], in [3], in [4], in [5] and in [6] was inactive. Further, the call in assay [7] was inactive.
As to `C1COCO1`, the result in assay [1], in assay [2], in assay [3], in assay [4], in assay [5] and in assay [7] was inactive.
In the case of `c1ccc(OCCOc2ccccc2)cc1`, the outcome in assay [1], in [2], in [3] and in [7] was inactive. In assay [4], the concentration at half-maximal activity (AC50) was 0.142 µM (active).
With `CCCCCCC(C)O` (stereo not drawn), the compound was called inactive in assay [1], in assay [2], in [3], in [5], in assay [6] and in [7].
Consider `NC(=O)c1cccnc1`, for which the compound was called inactive in assay [1], in assay [9], in [3], in assay [6] and in [7]. For the same compound, the AC50 in assay [4] was 29 µM (active).
Regarding `c1coc(CNc2ncnc3nc[nH]c23)c1`, the result in [1], in assay [9], in assay [3], in [4] and in assay [7] was inactive.
As to `CC(C)(O)CCc1ccccc1`, the compound was classed as inactive in assay [1], in assay [9], in [3], in [5], in assay [6] and in [7]. Besides, the compound was classed as inactive in assay [8].
